For twelve compounds, fold change, cell count and z-score results are on record in PubChem BioAssay.

The source made the active and inactive calls.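 How the source made its calls, unless noted: active means compounds whose cell count with miR-34 switched on is under 0.7 times the count with it off; inactive means the rest.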

Assay [1] can be described thus: sensitizers of A549 cells to miR-34 induction, primary screen, imaging, A549 dox-inducible miR-34, nuclei and caspase counts (AID 1347080). Further: test concentration not given here. As to conditions: A549 miR-34 inducible, Hoechst nuclei count, 48 h.
A short description of assay [2]: survival rescue of mitochondrial mutant cells in low glucose, primary screen, MELAS cybrids, Rieske KO mouse fibroblasts, CellTiter-Glo (AID 1508586;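 active means mean z-score across replicates of 1.96 or higher in either the MELAS or the Rieske mutant cell line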;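 further: test concentration not given here; z relative to plate mean and SD of compound and empty wells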).
The nature of assay [3]: viability rescue of complex I mutant cybrids, primary screen, cell-based, galactose medium, ATP luminescence (AID 1645843;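 active means z-score of at least 1.8 in each of two replicates, scored against plate mean and spread of sample wells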;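 further: positive z means more ATP and so rescue of galactose-driven cybrid death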). Particulars: complex I mutant cybrid cells, 72 h, stronger effect = higher value.
[4] abbreviates: stronger effect = lower value, cell number ratio, induced over uninduced.
The mark [5] stands for this setting: measured here: relative caspase fold change +Dox/-Dox.
Where [6] appears, read: measured here: total cells with miR-34 induction, stronger effect = lower value.
The mark [7] stands for this setting: measured here: total cells without miR-34 induction.
Where [8] appears, read: MELAS cybrid survival, CellTiter-Glo 48 h, stronger effect = higher value.
The mark [9] stands for this setting: Rieske KO mouse fibroblast survival, CellTiter-Glo 72 h.

Take `NS(=O)(=O)c1ccc(C(=O)NCc2ccccc2)cc1`: the fold change in assay [1] (setting [4]) is 0.871 (inactive); in assay [1] (setting [5]), 0.5. Also, the cell count amounted to 8310 in assay [1] (setting [6]) and 9540 in assay [1] (setting [7]). The figures for the z-score in assay [2] (setting [8]), in assay [2] (setting [9]) and in assay [3] were 0.51 (inactive), -0.575 and 0.795 (inactive), respectively.
`Cc1nonc1CN(C)c1ncnc2nc[nH]c12`: the fold change was 0.907 (inactive) in assay [1] (setting [4]) and 0.714 in assay [1] (setting [5]). Also, the cell count in assay [1] (setting [6]) is 9230; in assay [1] (setting [7]) it was 10200. For the same compound, the z-score was -0.379 (inactive) in assay [2] (setting [8]), -0.0852 in assay [2] (setting [9]) and -0.565 (inactive) in assay [3].
Consider `Cc1ccc(NC(=O)C2CC23CCCCC3)cn1` (centres undefined), for which the fold change was 0.887 (inactive) in assay [1] (setting [4]) and 0.564 in assay [1] (setting [5]). Besides, the cell count stood at 8250 in assay [1] (setting [6]) and 9300 in assay [1] (setting [7]). The values for the z-score in assay [2] (setting [8]), in assay [2] (setting [9]) and in assay [3] were -0.13 (inactive), -0.332 and -0.27 (inactive), respectively.
Turning to `Cc1nn(C)cc1-c1ccnc(NCc2nc(-c3ccccc3)no2)n1`, the fold change in assay [1] (setting [4]) was 0.84 (inactive); in assay [1] (setting [5]) it was 1.25. Moreover, the cell count in assay [1] (setting [6]) is 7970; in assay [1] (setting [7]), 9490. For the same compound, the z-score was -0.588 (inactive) in assay [2] (setting [8]), 1.31 in assay [2] (setting [9]) and 0.09 (inactive) in assay [3].
As for `Cc1ccccc1-n1cc(-c2ccnc(NCCC3(O)CCN(C)CC3)n2)cn1`, the fold change is 0.797 (inactive) in assay [1] (setting [4]) and 1.49 in assay [1] (setting [5]). Further, the cell count in assay [1] (setting [6]) worked out at 8470; in assay [1] (setting [7]) it was 10600. The results for the z-score in assay [2] (setting [8]), in assay [2] (setting [9]) and in assay [3] were 0.152 (inactive), -0.0851 and -0.43 (inactive), respectively.
For `CSCCC(NC(C)=O)C(=O)O` (centres undefined), the fold change was 0.861 (inactive) in assay [1] (setting [4]) and 0.784 in assay [1] (setting [5]). The cell count in assay [1] (setting [6]) is 8190; in assay [1] (setting [7]), 9520. In addition, the z-score is 0.71 (inactive) in assay [2] (setting [8]), -0.087 in assay [2] (setting [9]) and 0.53 (inactive) in assay [3].
`COc1ccc(CN2CCN(c3nccc(-c4cn(C)nc4C)n3)CC2=O)cc1`: the fold change in assay [1] (setting [4]) was 0.778 (inactive); in assay [1] (setting [5]) it was 1.57. The cell count was determined as 4640 in assay [1] (setting [6]) and 5960 in assay [1] (setting [7]). Further, the values for the z-score in assay [2] (setting [8]), in assay [2] (setting [9]) and in assay [3] were 4.51 (active), 2.53 and -0.37 (inactive), respectively.
With `CN(Cc1cnc2ccccc2n1)C(=O)Nc1n[nH]c(-c2ccco2)n1`, the fold change in assay [1] (setting [4]) is 0.886 (inactive); in assay [1] (setting [5]), 0.927. The cell count in assay [1] (setting [6]) was determined as 8010; in assay [1] (setting [7]), 9030. For the same compound, the z-score in assay [2] (setting [8]) was -0.974; in assay [2] (setting [9]), 3.4; in assay [3] it was 0.175 (inactive).
For `CCCOc1ccc(CC(=O)O)cc1Cl`, the fold change is 0.877 (inactive) in assay [1] (setting [4]) and 0.341 in assay [1] (setting [5]). Also, the values for the cell count in assay [1] (setting [6]) and in assay [1] (setting [7]) were 8590 and 9790, respectively. Besides, the z-score in assay [2] (setting [8]) is 0.699 (inactive); in assay [2] (setting [9]), 0.326; in assay [3], 0.735 (inactive).
`Cc1c(Br)c(=O)oc2c(Br)c(O)ccc12`: the fold change is 0.86 (inactive) in assay [1] (setting [4]) and 0.806 in assay [1] (setting [5]). Further, the figures for the cell count in assay [1] (setting [6]) and in assay [1] (setting [7]) were 8490 and 9870, respectively. In addition, the values for the z-score in assay [2] (setting [8]), in assay [2] (setting [9]) and in assay [3] were 0.723 (inactive), -0.168 and -0.145 (inactive), respectively.
As for `O=C1CN(c2ncnc3sccc23)CCN1Cc1cccc(F)c1`, the fold change was 0.826 (inactive) in assay [1] (setting [4]) and 1.63 in assay [1] (setting [5]). The cell count in assay [1] (setting [6]) was found to be 4730; in assay [1] (setting [7]), 5730. Besides, the results for the z-score in assay [2] (setting [8]), in assay [2] (setting [9]) and in assay [3] were -0.104 (inactive), 0.0557 and 3.78 (active), respectively.
On to `OCCCc1cn(C2CCN(c3nn4cnnc4c4ccccc34)CC2)nn1`, for which the fold change in assay [1] (setting [4]) is 0.902 (inactive); in assay [1] (setting [5]) it was 1.35. Further, the cell count in assay [1] (setting [6]) was determined as 8970; in assay [1] (setting [7]), 9940. The figures for the z-score in assay [2] (setting [8]), in assay [2] (setting [9]) and in assay [3] were 0.105 (inactive), -0.51 and -0.54 (inactive), respectively.
